PubChem BioAssay AID504527 (The Scripps Research Institute Molecular Screening Center, 2011)
Values without a mark were called inactive. Calls of active or inactive are those of the source.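 The calls were made as follows: active = two or more serine hydrolases at least half inhibited, plus every target band half blocked in a general-probe test; inactive = under two enzymes half blocked, or any target band not.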

Experiment: broad serine hydrolase inhibition in proteome, late-stage follow-up, selectivity assay for PAFAH2 inhibitor project, fluorescence, gel-based ABPP, powder samples (AID 504527)
Conditions: BW5147 murine T-cell proteome, FP-Rh fluorescence, competitor test compound, probe FP-Rh, at 20 µM, hits give high values

Row | SMILES | number of serine hydrolases inhibited >=50%
1 | C#CCOCCOCCOCCN(Cc1ccccc1)C(=O)Oc1ccc([N+](=O)[O-])cc1 | 1
2 | C#CCOCCOCCOCCN(Cc1ccccc1)C(=O)n1ncc(-c2ccccc2)n1 | 8 (active)
3 | C#CCOCCOCCOCCN(Cc1ccccc1)C(=O)n1nccn1 | 5 (active)
4 | C#CCOCCOCCOCCN(Cc1ccccc1)C(=O)n1nc2cccnc2n1 | 7 (active)
5 | C#CCOCCOCCOCCN(Cc1ccccc1)C(=O)n1ccnc1 | 0
